# The source made the active and inactive calls. The calls were made as follows: active = hit-call score of the fitted dose curve at least 0.9, where 1 is the maximum; inactive = score below 0.9.
# Assays:
# Conditions in all cases: mRNA level, 48 h; actives raise or lower the signal
# [1] = read-out: Lipase C (LIPC), LIPC (gene 3990); test: LTEA_HepaRG_LIPC: Life Technologies and Expression Analysis (LTEA) Assay for Lipase C (LIPC) using HepaRG (AID 2283514)
# Outline: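 HepaRG, 48 h exposure, 8-pt half-log series from 100 uM in 0.5% DMSO, duplicates. Readout: LIPC mRNA by Fluidigm qRT-PCR, housekeeping-normalized (ACTB/GAPDH/POLR2A). Gain or loss fitted bidirectionally against DMSO baseline.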
# [2] = read-out: Lipoprotein lipase (LPL), LPL (gene 4023); test: LTEA_HepaRG_LPL: Life Technologies and Expression Analysis (LTEA) Assay for Lipoprotein lipase (LPL) using HepaRG (AID 2283515)
# Outline: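 HepaRG, 48 h exposure, 8-pt half-log dilutions from 100 uM, 0.5% DMSO vehicle, duplicates; qRT-PCR (Fluidigm array) of LPL mRNA vs housekeeping genes; bidirectional curve fit relative to DMSO baseline.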
# [3] = read-out: MicroRNA 122 (MIR122), gene 406906; test: LTEA_HepaRG_MIR122: Life Technologies and Expression Analysis (LTEA) Assay for MicroRNA 122 (MIR122) using HepaRG (AID 2283516); also: the transcript read is the microRNA miR-122
# Outline: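 qRT-PCR read-out (TaqMan, Fluidigm array), normalized to three housekeeping genes; HepaRG cells dosed 48 h at 8 concentrations up to 100 uM in 0.5% DMSO, duplicate; gain or loss fitted against DMSO baseline.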
# [4] = read-out: matrix metalloproteinase-10 (MMP10), MMP10 (gene 4319); test: LTEA_HepaRG_MMP10: Life Technologies and Expression Analysis (LTEA) Assay for matrix metalloproteinase-10 (MMP10) using HepaRG (AID 2283517)
# Outline: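 Transcript levels come from Fluidigm qRT-PCR normalized to three housekeeping genes, with curves fitted bidirectionally against 0.5% DMSO. Human HepaRG cells were dosed for 48 hours at concentrations up to 100 uM.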
# [5] = read-out: MYC, MYC (gene 4609); test: LTEA_HepaRG_MYC: Life Technologies and Expression Analysis (LTEA) Assay for MYC using HepaRG (AID 2283518)
# Outline: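 Differentiated HepaRG cells exposed 48 h in serum-free induction medium to 8 concentrations (top 100 uM, half-log steps; 0.5% DMSO), duplicate. MYC mRNA measured by Fluidigm qRT-PCR, normalized to ACTB, GAPDH, POLR2A; bidirectional fit versus DMSO.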
# [6] = read-out: matrix metalloproteinase-3 (MMP3), MMP3 (gene 4314); test: LTEA_HepaRG_MMP3: Life Technologies and Expression Analysis (LTEA) Assay for matrix metalloproteinase-3 (MMP3) using HepaRG (AID 2283519)
# Outline: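 qRT-PCR read-out of MMP3 mRNA (normalised to three housekeeping genes) in HepaRG liver cells after 48 h chemical exposure; 8-point half-log series, top 100 uM, 0.5% DMSO vehicle. Bidirectional curve fitting against DMSO baseline.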
# [7] = read-out: Phosphatase and tensin (PTEN), PTEN (gene 5728); test: LTEA_HepaRG_PTEN: Life Technologies and Expression Analysis (LTEA) Assay for Phosphatase and tensin (PTEN) using HepaRG (AID 2283523)
# Outline: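 HepaRG, 48 h exposure, 8-pt half-log series from 100 uM top, 0.5% DMSO vehicle, duplicates. Readout: Fluidigm qRT-PCR of PTEN transcript; housekeeping normalization (ACTB, GAPDH, POLR2A). Gain or loss fitted relative to DMSO baseline.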
# [8] = read-out: solute carrier (SLC22A1), SLC22A1 (gene 6580); test: LTEA_HepaRG_SLC22A1: Life Technologies and Expression Analysis (LTEA) Assay for solute carrier (SLC22A1) using HepaRG (AID 2283524)
# Outline: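 qRT-PCR readout (TaqMan, Fluidigm arrays) of SLC22A1 transcript, normalized to three housekeeping genes; bidirectional curve fit relative to 0.5% DMSO vehicle. Differentiated human HepaRG cells, 48 h chemical exposure, top concentration 100 uM, half-log steps, eight points.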
# [9] = read-out: Pyruvate Dehydrogenase Kinase 4 (PDK4), PDK4 (gene 5166); test: LTEA_HepaRG_PDK4: Life Technologies and Expression Analysis (LTEA) Assay for Pyruvate Dehydrogenase Kinase 4 (PDK4) using HepaRG (AID 2283525)
# Outline: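 HepaRG (human liver line), 48 h chemical exposure, 8-pt half-log CRC top 100 uM, 0.5% DMSO vehicle, duplicates. Readout: TaqMan qRT-PCR of PDK4 mRNA, housekeeping-normalized; gain/loss fit relative to DMSO baseline.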
# [10] = read-out: NAD(P)H dehydrogenase [quinone] 1 (NQO1), NQO1 (gene 1728); test: LTEA_HepaRG_NQO1: Life Technologies and Expression Analysis (LTEA) Assay for NAD(P)H dehydrogenase [quinone] 1 (NQO1) using HepaRG (AID 2283526)
# Outline: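 qRT-PCR read-out (Fluidigm TaqMan), normalized to three housekeeping genes, after 48 h chemical exposure of HepaRG cells. Concentrations: eight points, top 100 uM, half-log steps, 0.5% DMSO vehicle. Gain or loss of signal fitted relative to DMSO.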
# [11] = read-out: Nuclear factor erythroid 2-related factor 2 (Homo sapiens) (UniProt Q16236); test: LTEA_HepaRG_NFE2L2: Life Technologies and Expression Analysis (LTEA) Assay for Nuclear factor erythroid 2-related factor 2 (NFE2L2) Transcription Factor using HepaRG (AID 2283527);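 also: TaqMan qRT-PCR transcript level normalised to ACTB GAPDH and POLR2A housekeeping genes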
# Outline: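 HepaRG, 48 h dosing, 8-pt half-log series from 100 uM in 0.5% DMSO, duplicates. Read-out: NFE2L2 mRNA by qRT-PCR (ACTB/GAPDH/POLR2A normalization). Bidirectional curve fit vs DMSO baseline.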
# [12] = read-out: succinate dehydrogenase complex iron sulfur subunit B (SDHB), SDHB (gene 6390); test: LTEA_HepaRG_SDHB: Life Technologies and Expression Analysis (LTEA) Assay for succinate dehydrogenase complex iron sulfur subunit B (SDHB) using HepaRG (AID 2283528)
# Outline: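 HepaRG, 48 h exposure, 8-pt half-log series from 100 uM in 0.5% DMSO, duplicates. Readout: SDHB mRNA by Fluidigm qRT-PCR vs housekeeping genes; bidirectional fit relative to DMSO.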
# [13] = read-out: Signal transducer and activator of transcription 3 (Homo sapiens) (UniProt P40763); test: LTEA_HepaRG_STAT3: Life Technologies and Expression Analysis (LTEA) Assay for Signal transducer and activator of transcription (STAT3) using HepaRG (AID 2283529)
# Outline: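 HepaRG, 48 h exposure, 8-pt half-log series (top 100 uM), 0.5% DMSO vehicle, duplicates. Readout: STAT3 transcript by Fluidigm qRT-PCR, housekeeping-normalized; bidirectional fit vs DMSO baseline.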
# [14] = read-out: solute carrier (SLCO1B1), SLCO1B1 (gene 10599); test: LTEA_HepaRG_SLCO1B1: Life Technologies and Expression Analysis (LTEA) Assay for solute carrier (SLCO1B1) using HepaRG (AID 2283530)
# Outline: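 Differentiated human HepaRG cells were exposed for 48 h in serum-free induction medium to eight half-log concentrations, top 100 uM, in 0.5% DMSO. SLCO1B1 mRNA was measured by qRT-PCR, normalized to ACTB, GAPDH and POLR2A, and fitted bidirectionally against DMSO.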
# [15] = read-out: sulfotransferase 2A1 (SULT2A1), SULT2A1 (gene 6822); test: LTEA_HepaRG_SULT2A1: Life Technologies and Expression Analysis (LTEA) Assay for sulfotransferase 2A1 (SULT2A1) using HepaRG (AID 2283531)
# Outline: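 HepaRG human liver cells, 48 h exposure in serum-free induction medium to 8 half-log concentrations topping at 100 µM (0.5% DMSO), duplicate wells. SULT2A1 mRNA measured by TaqMan qRT-PCR, normalized to ACTB/GAPDH/POLR2A; bidirectional fit against DMSO.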
# [16] = read-out: Transforming Growth Factor (TGFA), TGFA (gene 7039); test: LTEA_HepaRG_TGFA: Life Technologies and Expression Analysis (LTEA) Assay for Transforming Growth Factor (TGFA) using HepaRG (AID 2283532)
# Outline: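 qRT-PCR read-out of TGFA transcript, normalized to three housekeeping genes, fitted bidirectionally against 0.5% DMSO baseline. Human HepaRG cultures received chemicals for 48 h at eight half-log concentrations, top 100 uM.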
# [17] = read-out: Transforming Growth Factor (TGFB1), TGFB1 (gene 7040); test: LTEA_HepaRG_TGFB1: Life Technologies and Expression Analysis (LTEA) Assay for Transforming Growth Factor (TGFB1) Transporter using HepaRG (AID 2283533)
# Outline: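 Differentiated HepaRG cells exposed 48 hr in serum-free induction medium to eight half-log concentrations up to 100 uM (0.5% DMSO), duplicate; TGFB1 mRNA by TaqMan qRT-PCR normalised to ACTB, GAPDH, POLR2A; bidirectional fit against DMSO.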
# [18] = read-out: Nuclear factor NF-kappa-B p105 subunit (Homo sapiens) (UniProt P19838); test: LTEA_HepaRG_NFKB1: Life Technologies and Expression Analysis (LTEA) Assay for Nuclear Factor Kappa B Subunit 1 (NFKB1) using HepaRG (AID 2283521);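 as to outcome: TaqMan qRT-PCR transcript normalised to ACTB GAPDH and POLR2A housekeeping genes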
# Outline: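 Differentiated human HepaRG cells were exposed for 48 h in serum-free induction medium to eight concentrations (top 100 uM, half-log steps, 0.5% DMSO), in duplicate. NFKB1 mRNA was measured by TaqMan qRT-PCR, normalized to ACTB/GAPDH/POLR2A, and fitted bidirectionally against DMSO.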
# Signal transducer and activator of transcription 3 (Homo sapiens), sequence (P40763 whole entry, looked up): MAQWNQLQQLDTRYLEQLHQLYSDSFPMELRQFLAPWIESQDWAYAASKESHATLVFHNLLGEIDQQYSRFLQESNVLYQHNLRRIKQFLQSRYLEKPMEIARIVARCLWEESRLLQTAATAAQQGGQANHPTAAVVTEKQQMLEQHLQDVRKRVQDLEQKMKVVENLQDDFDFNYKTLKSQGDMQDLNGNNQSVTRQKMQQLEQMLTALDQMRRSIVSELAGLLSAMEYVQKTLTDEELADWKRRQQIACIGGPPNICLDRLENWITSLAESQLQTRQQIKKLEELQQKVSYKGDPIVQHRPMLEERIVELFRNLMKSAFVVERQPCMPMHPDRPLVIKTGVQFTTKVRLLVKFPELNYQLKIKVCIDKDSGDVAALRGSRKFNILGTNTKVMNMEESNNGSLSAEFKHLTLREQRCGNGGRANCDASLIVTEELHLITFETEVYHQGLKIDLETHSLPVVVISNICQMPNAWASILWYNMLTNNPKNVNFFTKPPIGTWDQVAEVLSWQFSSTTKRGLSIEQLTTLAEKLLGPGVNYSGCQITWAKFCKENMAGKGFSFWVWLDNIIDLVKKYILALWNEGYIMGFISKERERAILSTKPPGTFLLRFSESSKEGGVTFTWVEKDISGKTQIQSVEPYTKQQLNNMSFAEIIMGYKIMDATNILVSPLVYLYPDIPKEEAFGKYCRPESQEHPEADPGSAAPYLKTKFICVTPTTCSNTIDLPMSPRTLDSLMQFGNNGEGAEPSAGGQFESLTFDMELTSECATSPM
# Nuclear factor NF-kappa-B p105 subunit (Homo sapiens), sequence (P19838 whole entry, looked up): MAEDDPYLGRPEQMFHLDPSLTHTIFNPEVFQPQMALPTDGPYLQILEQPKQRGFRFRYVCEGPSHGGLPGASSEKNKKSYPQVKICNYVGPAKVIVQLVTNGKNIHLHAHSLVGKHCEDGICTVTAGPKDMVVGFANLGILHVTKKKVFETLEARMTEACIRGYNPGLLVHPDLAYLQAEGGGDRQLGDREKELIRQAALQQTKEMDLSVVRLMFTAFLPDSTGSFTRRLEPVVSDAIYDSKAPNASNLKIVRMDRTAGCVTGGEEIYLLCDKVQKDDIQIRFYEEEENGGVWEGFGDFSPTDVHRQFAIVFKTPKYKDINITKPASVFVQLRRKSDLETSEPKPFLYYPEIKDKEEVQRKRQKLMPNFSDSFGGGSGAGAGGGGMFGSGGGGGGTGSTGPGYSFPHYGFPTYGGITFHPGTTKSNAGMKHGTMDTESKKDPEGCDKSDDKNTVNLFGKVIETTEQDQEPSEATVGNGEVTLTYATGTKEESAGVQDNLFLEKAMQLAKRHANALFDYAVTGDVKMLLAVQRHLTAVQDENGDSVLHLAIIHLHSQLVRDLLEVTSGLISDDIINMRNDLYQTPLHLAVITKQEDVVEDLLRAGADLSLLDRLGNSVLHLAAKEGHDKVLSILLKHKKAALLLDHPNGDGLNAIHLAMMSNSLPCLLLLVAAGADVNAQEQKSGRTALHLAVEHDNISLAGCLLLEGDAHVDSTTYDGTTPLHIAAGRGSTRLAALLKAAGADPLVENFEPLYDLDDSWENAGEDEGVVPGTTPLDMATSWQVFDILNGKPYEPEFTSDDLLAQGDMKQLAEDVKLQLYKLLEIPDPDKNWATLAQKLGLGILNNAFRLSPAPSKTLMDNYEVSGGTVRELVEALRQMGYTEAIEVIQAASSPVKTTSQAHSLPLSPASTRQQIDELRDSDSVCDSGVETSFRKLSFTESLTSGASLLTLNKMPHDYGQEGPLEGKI
# Nuclear factor erythroid 2-related factor 2 (Homo sapiens), sequence (Q16236 whole entry, looked up): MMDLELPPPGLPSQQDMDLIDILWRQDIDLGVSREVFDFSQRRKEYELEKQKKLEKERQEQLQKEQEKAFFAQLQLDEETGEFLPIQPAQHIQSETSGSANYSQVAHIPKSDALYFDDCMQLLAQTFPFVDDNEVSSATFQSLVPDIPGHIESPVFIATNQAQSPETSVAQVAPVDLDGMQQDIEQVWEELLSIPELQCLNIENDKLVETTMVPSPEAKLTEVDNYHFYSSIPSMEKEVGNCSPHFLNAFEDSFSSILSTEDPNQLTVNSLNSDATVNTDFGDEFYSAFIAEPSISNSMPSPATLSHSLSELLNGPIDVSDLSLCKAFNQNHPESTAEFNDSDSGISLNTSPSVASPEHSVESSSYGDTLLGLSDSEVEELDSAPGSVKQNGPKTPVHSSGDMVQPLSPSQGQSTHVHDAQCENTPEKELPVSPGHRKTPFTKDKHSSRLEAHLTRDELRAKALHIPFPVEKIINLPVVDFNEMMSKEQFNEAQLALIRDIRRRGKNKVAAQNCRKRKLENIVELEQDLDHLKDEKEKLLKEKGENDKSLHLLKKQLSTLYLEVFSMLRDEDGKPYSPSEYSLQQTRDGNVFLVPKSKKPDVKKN
compound,measurement,setting,value
N[C@@H](Cc1cc(I)c(Oc2ccc(O)c(I)c2)c(I)c1)C(=O)O,AC50,[1],72.3 µM (active)
same,AC50,[2],0.00787 µM (active)
same,outcome,[3],inactive
same,outcome,[4],inactive
same,outcome,[5],inactive
same,outcome,[6],inactive
same,outcome,[7],inactive
same,AC50,[8],65.7 µM (active)
same,AC50,[9],0.0111 µM (active)
same,outcome,[10],inactive
same,outcome,[11],inactive
same,outcome,[12],inactive
same,outcome,[13],inactive
same,AC50,[14],27.5 µM (active)
same,AC50,[15],27.1 µM (active)
same,outcome,[16],inactive
same,AC50,[17],63.2 µM (active)
COC(=O)CSc1cc(N=c2sc(=O)n3n2CCCC3)c(F)cc1Cl,outcome,[1],inactive
same,outcome,[2],inactive
same,outcome,[3],inactive
same,outcome,[4],inactive
same,outcome,[5],inactive
same,outcome,[6],inactive
same,outcome,[7],inactive
same,outcome,[8],inactive
same,outcome,[9],inactive
same,outcome,[10],inactive
same,outcome,[11],inactive
same,outcome,[12],inactive
same,outcome,[13],inactive
same,outcome,[14],inactive
same,outcome,[15],inactive
same,outcome,[16],inactive
same,outcome,[17],inactive
CCCCC(CC)CN1C(=O)C2C3C=CC(C3)C2C1=O (configuration not stated),AC50,[1],88.2 µM (active)
same,AC50,[2],58.4 µM (active)
same,outcome,[3],inactive
same,outcome,[4],inactive
same,outcome,[5],inactive
same,outcome,[6],inactive
same,outcome,[18],inactive
same,outcome,[7],inactive
same,AC50,[8],78.3 µM (active)
same,AC50,[9],81.3 µM (active)
same,outcome,[10],inactive
same,outcome,[12],inactive
same,outcome,[13],inactive
same,outcome,[14],inactive
same,AC50,[15],86.1 µM (active)
same,outcome,[16],inactive
same,AC50,[17],78.8 µM (active)
S=C([S-])NCCNC(=S)[S-].[Mn+2],AC50,[1],7.28 µM (active)
same,AC50,[2],3.29 µM (active)
same,AC50,[3],2.03 µM (active)
same,outcome,[4],inactive
same,AC50,[5],8.74 µM (active)
same,outcome,[6],inactive
same,AC50,[7],4.48 µM (active)
same,AC50,[8],2.8 µM (active)
same,AC50,[9],5.86 µM (active)
same,outcome,[10],inactive
same,AC50,[12],1.77 µM (active)
same,AC50,[13],1.94 µM (active)
same,AC50,[14],3.85 µM (active)
same,AC50,[15],3.76 µM (active)
same,AC50,[16],7.01 µM (active)
same,outcome,[17],inactive
C[C@]12CC[C@@H]3c4ccc(O)cc4C[C@@H](CCCCCCCCCS(=O)CCCC(F)(F)C(F)(F)F)[C@H]3[C@@H]1CC[C@@H]2O (some centres not stated),AC50,[1],50 µM (active)
same,outcome,[2],inactive
same,AC50,[3],28.7 µM (active)
same,AC50,[4],0.116 µM (active)
same,AC50,[5],0.0578 µM (active)
same,AC50,[6],0.084 µM (active)
same,AC50,[18],0.0508 µM (active)
same,outcome,[7],inactive
same,AC50,[8],14.5 µM (active)
same,AC50,[9],12.7 µM (active)
same,AC50,[10],0.0555 µM (active)
same,AC50,[12],11.6 µM (active)
same,outcome,[13],inactive
same,AC50,[14],25 µM (active)
same,AC50,[15],24.9 µM (active)
same,AC50,[16],0.0998 µM (active)
same,AC50,[17],0.121 µM (active)
CCNc1nc(N)nc(Cl)n1,outcome,[1],inactive
same,outcome,[2],inactive
same,outcome,[3],inactive
same,outcome,[4],inactive
same,outcome,[5],inactive
same,outcome,[6],inactive
same,outcome,[18],inactive
same,outcome,[7],inactive
same,outcome,[8],inactive
same,outcome,[9],inactive
same,outcome,[10],inactive
same,outcome,[12],inactive
same,outcome,[13],inactive
same,outcome,[14],inactive
same,outcome,[15],inactive
same,outcome,[16],inactive
same,outcome,[17],inactive
CCOC(=O)COc1cc(-n2ncc(C(F)(F)F)c(C)c2=O)c(F)cc1Cl,outcome,[1],inactive
same,outcome,[2],inactive
same,outcome,[3],inactive
same,outcome,[4],inactive
same,outcome,[5],inactive
same,outcome,[6],inactive
same,outcome,[7],inactive
same,outcome,[8],inactive
same,outcome,[9],inactive
same,outcome,[10],inactive
same,outcome,[12],inactive
same,outcome,[13],inactive
same,outcome,[14],inactive
same,outcome,[15],inactive
same,outcome,[16],inactive
same,outcome,[17],inactive

# Source: PubChem BioAssay (EPA / NIEHS)
